This is part of a sample that, as a whole, favours compounds with a hit. Of some 83,000 tested, about 20% had one in any assay.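 Testing used 96-well plates and a 48-hour single-concentration exposure. Example: -40 means 40% of the starting cells died.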 Values without a mark were called inactive. Active and inactive are the calls of the source. How the source made its calls: active means growth percent below 10; inactive means the rest.

Results on 10 compounds are retold here after PubChem BioAssay (NCI).

Test in all cases: NCI-60 one-dose screen, 48 h (100 = growth as untreated, 0 = no growth, -100 = all killed)
Assay [1] relates to SR leukemia. The following applies: 10 µM unless noted.
For assay [2], the system named is RPMI-8226 leukemia. Conditions: 10 µM.
Assay [3] has as its system OVCAR-8 ovarian. The following applies: 10 µM unless noted.
Assay [4] relates to OVCAR-5 ovarian. Conditions: 10 µM unless noted.
Assay [5] has as its system OVCAR-4 ovarian. Conditions: 10 µM unless noted.
Assay [6] deals with IGROV1 ovarian. The following applies: 10 µM unless noted.
The subject of assay [7] is OVCAR-3 ovarian. The following applies: 10 µM unless noted.
The subject of assay [8] is HS 578T breast. The following applies: 10 µM unless noted.
For assay [9], the system named is BT-549 breast. Conditions: 10 µM unless noted.
Assay [10] concerns MDA-MB-435 melanoma. Conditions: 10 µM unless noted.
Assay [11] deals with SW-620 colon. The following applies: 10 µM unless noted.
The test system of assay [12] is MCF7 breast. Conditions: 10 µM unless noted.
The test system of assay [13] is HCT-116 colon. The following applies: 10 µM unless noted.
Assay [14] concerns HCC-2998 colon. The following applies: 10 µM unless noted.
Assay [15] has as its system KM12 colon. The following applies: 10 µM unless noted.
Assay [16] relates to SK-OV-3 ovarian. Conditions: 10 µM.
For assay [17], the system named is NCI/ADR-RES ovarian. Conditions: 10 µM unless noted.
The subject of assay [18] is T-47D breast. The following applies: 10 µM.

Turning to `CCCCCCCCCCCCCCCC[N+]1(C)CCOCC1`, the growth in assay [1] is -29.4% (active); in [2] it was -33.9% (active); in assay [3], 16.1%; in assay [4], 13.8%; in assay [5] it was 20.7%; in [6], -43.1% (active). For the same compound, the growth in assay [7] is -5.72% (active); in [8], 16%; in [9] it was 15.1%; in [10], 26.9%; in assay [11], 6.63% (active); in assay [12], 61.6%. The growth is 18.2% in assay [13], 13.9% in assay [14] and -94.4% (active) in [15].
`CC1=C(C/C=C(\C)CCC[C@H](C)CCC[C@H](C)CCCC(C)C)C(=O)c2ccccc2C1=O`: the growth in [1] is 94.9%; in [2], 106%; in assay [3] it was 100%; in assay [4] it was 105%; in [16] it was 103%; in assay [6], 111%. In addition, the growth in assay [7] is 119%; in assay [17], 111%; in assay [18] it was 110%; in assay [9], 96.7%; in assay [10], 108%; in assay [11], 104%. For the same compound, the figures for the growth in [12], in [13] and in [14] were 108%, 98.8% and 108%, respectively.
Take `O=C(NC1CC1)c1cc2n(n1)CC(c1ccccc1)N2` (configuration not stated): the growth is 104% in [1]; 112% in assay [2]; 105% in [3]; 95.9% in assay [4]; 104% in [5]; 100% in assay [6]. Besides, the growth was 112% in [7]; 83.8% in assay [8]; 104% in [17]; 99.4% in assay [10]; 95.4% in assay [11]; 85.9% in assay [12]. Further, the growth in [13] was 102%; in [14], 101%; in [15], 102%.
Consider `Clc1ccc2c(c1)C[C@H]1C[C@@H](c3cccs3)N2O1`, for which the growth in assay [1] is 82.4%; in assay [2], 86.7%; in assay [3] it was 99.9%; in assay [4], 89.5%; in assay [16], 98.9%; in assay [6], 94.5%. In addition, the growth in [7] was 114%; in assay [17], 102%; in assay [18], 97.1%; in [9], 105%; in assay [10], 95.9%; in [11], 99.1%. Besides, the growth was 105% in [12], 105% in assay [13], 99.8% in assay [14] and 104% in assay [15].
On to `CSc1nnc(-c2sc3nnc(-c4ccccc4)c(-c4ccccc4)c3c2O)o1`, for which the growth is 62.5% in [1]; 67.2% in [2]; 85.8% in [3]; 101% in assay [4]; 85.5% in assay [16]; 86.8% in assay [7]. Besides, the growth in assay [8] is 98.4%; in assay [18] it was 75%; in assay [9], 74.1%; in [10] it was 88.4%; in [11], 92.5%; in [12], 83.5%. Besides, the growth is 60.9% in [13] and 72.9% in assay [15].
In the case of `CCCCCCCC/C=C\CCCCCCCCOc1cccc(CC(=O)NCC[N+]2(C)CCCCC2)c1`, the growth in assay [1] is 34.7%; in [2], 67.1%; in [3], 74.3%; in assay [4], 39.6%; in assay [5], 66.3%; in [6], -37% (active). Also, the growth in assay [7] was 89.9%; in assay [8] it was 73.9%; in assay [9], 95.3%; in [10], 82.1%; in [11], 59.7%; in assay [12], 75.7%. In addition, the growth in assay [14] is 67.9%; in [15] it was 43.6%.
Turning to `O=c1oc2ccccc2cc1-c1csc(N=Nc2c(O)[nH]c3ccc(Br)cc23)n1`, the growth is 114% in assay [1]; 109% in assay [2]; 102% in assay [3]; 97.6% in assay [4]; 99.8% in assay [6]; 108% in assay [7]. In addition, the growth is 93.3% in [8]; 103% in assay [17]; 107% in [18]; 102% in assay [9]; 98.8% in assay [10]; 103% in assay [11]. Further, the growth in [12] is 94%; in assay [13], 98.1%; in [14] it was 102%; in [15], 103%.
As to `CCOC(=O)c1cn2c3c(cc(F)cc3c1=O)C(CC)c1ccccc1C2` (configuration not stated), the growth in assay [1] was 66.2%; in [2] it was 64.2%; in assay [3] it was 95.9%; in assay [4], 104%; in [16] it was 104%; in assay [6], 93.1%. Further, the growth is 92.9% in assay [7]; 91.2% in [17]; 93.1% in [18]; 96.7% in assay [9]; 93.9% in assay [10]; 107% in [11]. The growth in assay [12] was 90.3%; in assay [13], 102%; in assay [14] it was 93.7%; in assay [15], 102%.
On to `COc1ccc(Cn2c(Br)c3c(c2-c2cc(OC)c(OC)c(OC)c2)CCc2sc(N)nc2-3)cc1`, for which the growth in assay [1] was 4.41% (active); in assay [2], 21.2%; in [3], 12.3%; in [4], 37.1%; in assay [16], 3.83% (active); in [6] it was 36.7%. In addition, the growth in assay [7] is -25.5% (active); in assay [8], 8.13% (active); in [17] it was 3.87% (active); in assay [18] it was 59.7%; in [9], 44.2%; in assay [10], -40.1% (active). Moreover, the growth in assay [11] was 19%; in assay [12], 10.1%; in assay [13] it was 6.12% (active); in [14], 12.4%.
On to `O=C(NCc1ccco1)C1CCN(S(=O)(=O)c2ccc(Cl)cc2)CC1`, for which the growth in assay [1] was 19.5%; in assay [2], -24.6% (active); in [3], 80.4%; in assay [4], 103%; in assay [16], 94.5%; in assay [7] it was -64.7% (active). Also, the growth in assay [17] is 66.6%; in assay [18], 78%; in assay [9], 84.4%; in [10] it was -9% (active); in assay [11], 38.5%; in assay [12], 64.7%. In addition, the growth was 70.4% in [13], 80.3% in assay [14] and 37.6% in assay [15].
